Data: PubChem BioAssay (NCATS)
Inconclusive results are not listed. Unless noted, calls follow the shape of the dose curve; as a rule, active = well fitted curve in either direction with a large enough effect (not every such curve was filed as active); inconclusive = small, poorly fitted or top-dose-only effect, or another doubt; inactive = flat fitted curve, though single readings scatter.

Tests used:
[1] = AP1 Signaling Pathway (AID 357); settings: ME-180 AP-1-bla reporter, EGF-induced, beta-lactamase ratio, 5 h; at 17.2 µM (top of the series) unless noted;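 also: ME-180 reporter cells stimulated with EGF at its EC50 level; % is scaled to controls: 0 for no effect and ±100 for the full control effect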
Summary of the method: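 AP-1-bla ME-180 cells, Opti-MEM + 0.5% dialyzed FBS, plated overnight 37 °C. Cpd titration + EC50 EGF, 5 h 37 °C. CCF4 2.5 h RT; ex 405, em 460/530 ratio → %activity, AC50.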

[2] = Stat Signaling Pathway (AID 446); settings: ME-180 SIE beta-lactamase reporter, IL-6 stimulated, 5 h; at 17.2 µM (top of the series) unless noted;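 also: ME-180 cervical cancer cells given 40 pM IL-6 alongside compound; SIE-controlled beta-lactamase reporter measured as 460/530 nm FRET emission ratio; % is scaled to controls: 0 for no effect and ±100 for the full control effect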
Summary of the method: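 ME-180 cells carrying a SIE-driven beta-lactamase reporter are stimulated with 40 pM IL-6 for 5 h at 37C in the presence of compound. The 460/530 nm FRET substrate ratio is read after 2.5 h at RT. Data are normalised to 300 pM IL-6 and to 125 nM JAK inhibitor controls.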

[3] = target: Glucocorticoid receptor (Homo sapiens) (UniProt P04150); experiment: GR-GFP Redistribution (AID 450;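 active = compounds whose dose series gives a full or clear partial fitted curve of increased nuclear translocation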; also: potency is read from the fitted curve at half-maximal effect)
Glucocorticoid receptor (Homo sapiens), sequence (P04150 whole entry, looked up): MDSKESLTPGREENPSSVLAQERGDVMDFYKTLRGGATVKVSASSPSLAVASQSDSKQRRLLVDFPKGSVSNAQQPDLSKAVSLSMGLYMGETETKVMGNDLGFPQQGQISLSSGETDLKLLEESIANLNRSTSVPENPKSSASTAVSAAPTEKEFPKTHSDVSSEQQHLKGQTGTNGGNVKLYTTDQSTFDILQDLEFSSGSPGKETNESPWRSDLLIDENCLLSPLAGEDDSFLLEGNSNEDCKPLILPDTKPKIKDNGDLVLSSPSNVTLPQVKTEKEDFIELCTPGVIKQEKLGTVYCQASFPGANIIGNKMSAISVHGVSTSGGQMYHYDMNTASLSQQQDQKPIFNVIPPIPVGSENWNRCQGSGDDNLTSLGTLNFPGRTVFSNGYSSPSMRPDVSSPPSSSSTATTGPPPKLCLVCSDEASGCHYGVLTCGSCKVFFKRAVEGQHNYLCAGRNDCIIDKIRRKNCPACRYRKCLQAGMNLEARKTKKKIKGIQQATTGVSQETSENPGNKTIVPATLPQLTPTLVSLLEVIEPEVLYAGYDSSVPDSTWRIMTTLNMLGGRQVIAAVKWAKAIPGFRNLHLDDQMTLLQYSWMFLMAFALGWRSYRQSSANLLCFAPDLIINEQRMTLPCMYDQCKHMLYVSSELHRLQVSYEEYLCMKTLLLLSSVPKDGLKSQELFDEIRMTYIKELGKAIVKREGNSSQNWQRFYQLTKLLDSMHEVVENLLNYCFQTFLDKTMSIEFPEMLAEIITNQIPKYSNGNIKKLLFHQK

CCN(CC)CCNc1nc(-c2ccco2)c2c(c1C#N)CC(C)(C)OC2
inactive: activity change, negative = inhibition [1] 12.8% | activity, negative = inhibition [2] 14.7% | Potency [3] > 20.6 µM

CCOC(=O)c1nc(N)c(C(=O)OCC)[nH]1
inactive: activity change, negative = inhibition [1] 8.92% | activity, negative = inhibition [2] 6.9% | Potency [3] > 20.6 µM

CN1CCN(CCC(=O)N2c3ccccc3Sc3ccc(Cl)cc32)CC1
inactive: activity change, negative = inhibition [1] 12.7% | activity, negative = inhibition [2] 6.36% | Potency [3] > 20.6 µM

COCc1[nH]nc2c1C(c1ccc(OC)cc1)C(C#N)=C(N)O2 (configuration not stated)
inactive: activity change, negative = inhibition [1] 2.89% | activity, negative = inhibition [2] -11.4% | Potency [3] > 20.6 µM

CCOC(=O)c1cc2c(=O)n3cccc(C)c3nc2n(CCc2ccccc2)c1=N
inactive: activity change, negative = inhibition [1] 9.31% | activity, negative = inhibition [2] 29.4% | Potency [3] > 20.6 µM

OCCN(CCO)c1ncnc2c1sc1nc(N3CCOCC3)c3c(c12)CCCC3
inactive: activity change, negative = inhibition [1] -27.6% | activity, negative = inhibition [2] -21.5% | Potency [3] > 20.6 µM

COc1ccc(Cn2c(N)c(C#N)c3nc4ccccc4nc32)cc1OC
inactive: activity change, negative = inhibition [1] -3.62% | activity, negative = inhibition [2] 11.6% | Potency [3] > 20.6 µM

Cn1c(OCc2ccco2)nc2c1c(=O)n(Cc1ccc(Cl)c(Cl)c1)c(=O)n2C
inactive: activity change, negative = inhibition [1] -3.54% | activity, negative = inhibition [2] 0.615% | Potency [3] > 20.6 µM

Cn1nnc2c(sc3nc(N4CCOCC4)c4c(c32)CCCC4)c1=O
inactive: activity change, negative = inhibition [1] -0.625% | activity, negative = inhibition [2] -0.897% | Potency [3] > 20.6 µM

COC(=O)CC1=C(C(=O)OC)C(c2ccc3c(c2Cl)OCO3)C(C#N)=C(N)O1 (configuration not stated)
inactive: activity change, negative = inhibition [1] 29.4% | activity, negative = inhibition [2] 14.3% | Potency [3] > 20.6 µM

CC1(C)CC(=O)C(C=NCCN2CCN(CCc3ccccc3)CC2)=C(O)C1
inactive: activity change, negative = inhibition [1] 2.91% | activity, negative = inhibition [2] -3.07% | Potency [3] > 20.6 µM

CCCc1cc(=O)oc2c(CN3CCCC3)c(O)c(Cl)cc12
inactive: activity change, negative = inhibition [1] -8.98% | activity, negative = inhibition [2] 0.152% | Potency [3] > 20.6 µM

O=C(O)CCCCCCC1C(=O)NC(=O)N1CCC(O)C1CCCCC1 (configuration not stated)
inactive: activity change, negative = inhibition [1] -4.54% | activity, negative = inhibition [2] 14.6% | Potency [3] > 20.6 µM

Cc1ccc(NC(=O)CSC2=C(C#N)C(c3ccco3)C3=C(CCCC3=O)N2)cc1 (configuration not stated)
inactive: activity change, negative = inhibition [1] -26.3% | activity, negative = inhibition [2] 30.5% | Potency [3] > 20.6 µM

CCOC(=O)C1=C(N)c2ccccc2CC1C(C)C (configuration not stated)
inactive: activity change, negative = inhibition [1] -3.93% | activity, negative = inhibition [2] -8.13% | Potency [3] > 20.6 µM

Cc1ccc(SCc2c(C#N)c3ccccc3n2C)cc1
inactive: activity change, negative = inhibition [1] -29.6% | activity, negative = inhibition [2] -15.3% | Potency [3] > 20.6 µM

COC(=O)c1c(NC(=O)c2nn(C)cc2Cl)sc2c1CCCC2
inactive: activity change, negative = inhibition [1] -24.3% | activity, negative = inhibition [2] -10.7% | Potency [3] > 20.6 µM

CCCCNC(=O)N(C)c1nncnc1C(=O)NC
inactive: activity change, negative = inhibition [1] 16.6% | activity, negative = inhibition [2] 11.5% | Potency [3] > 20.6 µM

CCOC(=O)/C(C#N)=C1\Nc2ccccc2N=C1N(CC(C)C)CC(C)C
inactive: activity change, negative = inhibition [1] 11.2% | activity, negative = inhibition [2] -4.73% | Potency [3] > 20.6 µM
